Eight molecules from PubChem BioAssay can be followed below.

Test [1] concerns Wnt5a (protein binding on small-molecule microarray). As to the kind of experiment: small molecules binding Wnt5a protein – biophysical, small-molecule microarray, 635/667 nm fluorescence, primary screen (AID 1142).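 Also: fluorescence read at 667 nm with signal to noise per printed feature.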 Conditions: 635 nm fluorescence, higher = more signal.
A short description of test [2]: ATP-based viability of Huh7 replicon cells – cell-based, CellTiter-Glo luminescence, basal, 48 h, cytotoxicity control for HCV replication inhibitor project, primary screen (AID 1143).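 Also: Huh7 hepatoma cells carrying a hepatitis C replication reporter with no stimulus; test concentration not given here.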 Conditions: higher = more signal, called active from +8 up or from −8 down. Background: Replicon systems follow genome replication, usually without infectious particles.
Test [3] can be described thus: Pseudomonas biofilm growth suppression – PAO1 strain, BacTiter-Glo luminescence, LB-PBS, primary screen (AID 1144). Conditions: P. aeruginosa PAO1 biofilm, 12 h, higher = more signal.
A short description of test [4]: basal CRE-LacZ reporter activity in PC12 – cell-based, unstimulated, primary screen (AID 1145). Conditions: no forskolin, luminescence, 4.5 h, higher = more signal, called active from +8 up or from −8 down.
Test [5] is described as follows: forskolin-driven CRE-LacZ activity in PC12 – cell-based, CRE-LacZ reporter, forskolin-stimulated, primary screen (AID 1146).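 Also: PC12 cells with 6xCRE LacZ reporter stimulated by forskolin 10 µM; beta-galactosidase reporter signal reflecting CREB driven transcription.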 Particulars: luminescence, 4.5 h, higher = more signal, called active from +8 up or from −8 down.
In test [6] the target is Streptavidin (Streptomyces avidinii) (UniProt P22629). As to the kind of experiment: compounds binding control protein streptavidin – biophysical, small-molecule microarray, 635/667 nm fluorescence, artefact control for SMM compound annotation, primary screen (AID 1147).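 Also: signal reflects streptavidin binding to arrayed compounds as a control protein.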 Particulars: higher = more signal.
A short description of test [7]: probe aInhba binding on compound microarray – biochemical, small-molecule microarray, 635/667 nm fluorescence, primary screen (AID 1148).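 Also: score merges 667nm spot fluorescence with signal-to-noise for antibody binding to printed compounds.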 Conditions: higher = more signal.
Test [8] concerns the target Torsin-1A (Homo sapiens) (UniProt O14656). As to the kind of experiment: TOR1A wild-type binding on microarray – cell lysate, small-molecule microarray, lysate, 635/667 nm, primary screen (AID 1149). Conditions: COS7 hTOR1A-WT lysate, 635 nm fluorescence, higher = more signal.
For test [9] the target is unchanged. In words: torsin A mutant lysate binding on microarrays – cell lysate, small-molecule microarray, COS7 lysate, 635/667 nm fluorescence, primary screen (AID 1150).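 Also: score pools 667 nm emission and signal to noise measuring lysate protein binding.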 Particulars: COS7 hTOR1A mutant lysate, 635 nm fluorescence, higher = more signal.
Test [10] concerns Sonic hedgehog protein (Shh). As to the kind of experiment: Sonic hedgehog microarray binding compounds – biochemical, small-molecule microarray, 635/667 nm fluorescence, primary screen (AID 1151).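 Also: Shh protein binding to compounds spotted on small-molecule microarray slides; score combines spot fluorescence intensity with signal-to-noise across triplicate slides.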 Conditions: 635 nm fluorescence, higher = more signal.
A short description of test [11]: optical density shifts of acrAB sulA E. coli – strain DRC41, OD650, 48 h, E. coli filamentation inducer project, primary screen (AID 1152).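 Also: E. coli MC1000 strain DRC41 lacking acrAB efflux pump and sulA.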 Particulars: higher = more signal, called active from +8 up or from −8 down.
Test [12] in a line: probe aLefty1 binding on compound microarray – biochemical, small-molecule microarray, 635/667 nm fluorescence, primary screen (AID 1153).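 Also: score merges spot fluorescence with signal-to-noise ratio from the scanned slide images.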 Conditions: higher = more signal.
Test [13] in a line: plasmodial surface anion channel blockers, osmotic lysis – cell-based, P. falciparum Indochina, OD700, 1 h, primary screen (AID 1154). Conditions: P. falciparum Indochina infected RBC osmotic lysis, higher = more signal, called active from +8 up or from −8 down.
Test [14] in a line: plasmodial surface anion channel blockers, osmotic lysis – cell-based, P. falciparum Indochina, OD700, 2 h, primary screen (AID 1155).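 Also: lysis reports solute entry through the parasite surface anion channel PSAC.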 Conditions: P. falciparum Indochina infected erythrocytes, higher = more signal, called active from +8 up or from −8 down.
The nature of test [15]: changes in parasitized red cell lysis, either direction – P. falciparum Indochina, OD700, 3 h, PSAC antagonist project, primary screen (AID 1156). Conditions: P. falciparum-infected erythrocytes, osmotic lysis, higher = more signal, called active from +8 up or from −8 down.
Test [16] in a line: plasmodial surface anion channel blockers, osmotic lysis – cell-based, P. falciparum Indochina, OD700, 18 h, primary screen (AID 1157). Conditions: P. falciparum Indochina infected erythrocytes, osmotic lysis OD700, 18 h; higher = more signal, called active from +8 up or from −8 down.
Test [17] is described as follows: S6 kinase pathway phospho-S6 level changes – cell-based, A549, cytoblot, luminescence, serum-stimulated, primary screen (AID 1158).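 Also: serum-stimulated A549 lung adenocarcinoma cells; signal is phosphorylated S6 detected by cytoblot immunostaining with HRP secondary.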 Particulars: 5 h, higher = more signal.
The target of test [18] is NADPH oxidase 2 (Homo sapiens) (UniProt P04839). In words: compounds shifting NOX2 Amplex Red fluorescence – cell-based, HEK293-NOX2, PMA-stimulated, NOX inhibitor project, primary screen (AID 1159). Also: test concentration not given here. Particulars: 45 min, higher = more signal, called active from +8 up or from −8 down.
Test [19] deals with NADPH oxidase 4 (Homo sapiens) (UniProt Q9NPH5). In words: compounds shifting NOX4 Amplex Red fluorescence – cell-based, HEK293-NOX4, tetracycline-induced, NOX inhibitor project, primary screen (AID 1160). Conditions: HEK293-NOX4, Amplex Red H2O2 fluorescence, 45 min; higher = more signal, called active from +8 up or from −8 down.
The target in test [20] is NADPH oxidase 5 (Homo sapiens) (UniProt Q96PH1). As to the kind of experiment: compounds shifting NOX5 Amplex Red fluorescence – cell-based, HEK293-NOX5, NOX inhibitor project, primary screen (AID 1161). Conditions: HEK293-NOX5, ionomycin, 45 min, higher = more signal.

Structures are written as SMILES. Calls of active or inactive are those of the source. Unless noted, no rule for the calls is given here.

Chain of NADPH oxidase 5 (Homo sapiens) (Q96PH1 whole entry, looked up): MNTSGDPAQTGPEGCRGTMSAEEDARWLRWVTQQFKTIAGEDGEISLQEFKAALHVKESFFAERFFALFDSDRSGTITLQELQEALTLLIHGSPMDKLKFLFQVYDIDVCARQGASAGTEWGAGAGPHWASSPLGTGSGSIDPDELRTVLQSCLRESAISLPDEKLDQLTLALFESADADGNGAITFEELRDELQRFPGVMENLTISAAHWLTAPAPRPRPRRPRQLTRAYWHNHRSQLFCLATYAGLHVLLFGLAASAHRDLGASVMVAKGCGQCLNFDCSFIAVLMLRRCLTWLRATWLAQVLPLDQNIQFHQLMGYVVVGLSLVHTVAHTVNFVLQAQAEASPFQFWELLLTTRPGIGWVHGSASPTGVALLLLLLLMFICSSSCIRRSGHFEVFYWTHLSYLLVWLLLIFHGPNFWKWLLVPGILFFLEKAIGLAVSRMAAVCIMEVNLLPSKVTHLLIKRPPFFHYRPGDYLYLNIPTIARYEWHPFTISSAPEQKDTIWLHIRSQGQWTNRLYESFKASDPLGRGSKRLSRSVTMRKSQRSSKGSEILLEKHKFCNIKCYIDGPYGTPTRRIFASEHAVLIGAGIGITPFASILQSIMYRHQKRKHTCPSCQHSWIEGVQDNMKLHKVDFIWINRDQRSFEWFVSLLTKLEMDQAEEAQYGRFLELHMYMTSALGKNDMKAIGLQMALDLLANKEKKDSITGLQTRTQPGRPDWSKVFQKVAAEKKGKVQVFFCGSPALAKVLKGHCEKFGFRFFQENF
Chain of Torsin-1A (Homo sapiens) (O14656 whole entry, looked up): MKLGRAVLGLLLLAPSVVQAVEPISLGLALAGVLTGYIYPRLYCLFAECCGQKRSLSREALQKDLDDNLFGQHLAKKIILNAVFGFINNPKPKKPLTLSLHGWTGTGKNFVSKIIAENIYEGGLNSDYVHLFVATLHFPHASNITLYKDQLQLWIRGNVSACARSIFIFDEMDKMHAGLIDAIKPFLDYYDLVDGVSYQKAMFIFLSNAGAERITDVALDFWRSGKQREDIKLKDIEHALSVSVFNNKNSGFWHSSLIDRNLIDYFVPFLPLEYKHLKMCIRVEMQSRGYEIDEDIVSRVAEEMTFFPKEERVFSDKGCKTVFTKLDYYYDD
Chain of Streptavidin (Streptomyces avidinii) (P22629 whole entry, looked up): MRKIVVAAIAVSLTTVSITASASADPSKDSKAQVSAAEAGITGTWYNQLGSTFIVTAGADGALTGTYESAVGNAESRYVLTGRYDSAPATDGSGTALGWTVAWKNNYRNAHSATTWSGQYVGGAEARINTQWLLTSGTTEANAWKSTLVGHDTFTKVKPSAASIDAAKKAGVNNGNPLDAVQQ
Chain of NADPH oxidase 4 (Homo sapiens) (Q9NPH5 whole entry, looked up): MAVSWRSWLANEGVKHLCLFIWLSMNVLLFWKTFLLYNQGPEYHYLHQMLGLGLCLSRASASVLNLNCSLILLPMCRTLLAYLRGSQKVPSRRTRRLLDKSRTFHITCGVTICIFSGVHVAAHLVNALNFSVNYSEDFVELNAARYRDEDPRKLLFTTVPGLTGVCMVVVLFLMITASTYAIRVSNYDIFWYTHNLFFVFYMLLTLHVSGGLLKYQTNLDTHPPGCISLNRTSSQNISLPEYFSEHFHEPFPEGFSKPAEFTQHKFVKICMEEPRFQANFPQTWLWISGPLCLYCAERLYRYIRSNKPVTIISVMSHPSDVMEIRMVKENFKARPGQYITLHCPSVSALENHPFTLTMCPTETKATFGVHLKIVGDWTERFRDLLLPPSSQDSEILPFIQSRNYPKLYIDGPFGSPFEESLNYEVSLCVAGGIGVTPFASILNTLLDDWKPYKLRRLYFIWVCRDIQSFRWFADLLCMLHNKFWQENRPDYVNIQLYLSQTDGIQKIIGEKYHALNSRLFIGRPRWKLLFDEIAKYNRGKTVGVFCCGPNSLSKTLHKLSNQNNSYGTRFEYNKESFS
Chain of NADPH oxidase 2 (Homo sapiens) (P04839 whole entry, looked up): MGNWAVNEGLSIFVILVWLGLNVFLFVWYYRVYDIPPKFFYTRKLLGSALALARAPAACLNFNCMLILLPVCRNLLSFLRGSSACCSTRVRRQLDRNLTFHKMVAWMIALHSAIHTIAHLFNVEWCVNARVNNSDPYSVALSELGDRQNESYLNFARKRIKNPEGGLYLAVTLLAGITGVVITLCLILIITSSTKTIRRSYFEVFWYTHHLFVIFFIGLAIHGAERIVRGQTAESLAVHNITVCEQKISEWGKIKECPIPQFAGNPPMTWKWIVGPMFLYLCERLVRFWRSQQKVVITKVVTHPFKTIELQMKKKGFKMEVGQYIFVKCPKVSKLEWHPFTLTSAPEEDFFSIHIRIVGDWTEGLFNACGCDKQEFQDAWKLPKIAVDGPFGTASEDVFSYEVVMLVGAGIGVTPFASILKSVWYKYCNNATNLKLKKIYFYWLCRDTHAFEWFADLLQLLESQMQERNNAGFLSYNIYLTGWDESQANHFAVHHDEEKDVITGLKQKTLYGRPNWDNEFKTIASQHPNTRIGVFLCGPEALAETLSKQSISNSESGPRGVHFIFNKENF

With `CCCCCCc1nc(-c2cc(C)c(OC)c(C)c2)cc2c1[Si](C(C)C)(C(C)C)OC2`, the composite z-score in [1] is -0.227; in test [6] it was 0.0643; in [7], 0.131; in test [8], -0.646; in test [9], -0.384; in [10] it was 0.985. The molecule also showed a composite z-score in test [12] of 0.147. Also, the z-score in test [2] is -2.72 (inactive); in [3], -0.661 (inactive); in test [4], -0.0989 (inactive); in test [5], 0.0738 (inactive); in [11], 0.488 (inactive); in test [13] it was 0.827 (inactive). Moreover, the z-score was -0.0892 (inactive) in [14]; 0.193 (inactive) in test [15]; -0.351 (inactive) in test [16]; 0.296 in [17]; -5.61 (inactive) in test [18]; -1.72 (inactive) in test [19]. Also, the z-score in test [20] was -3.75.
Turning to `C=C(COC)C(=O)CC[C@@H](OC(C)=O)c1ccc(CO)o1`, the composite z-score is 0.111 in [1]; -0.374 in test [6]; 0.138 in test [7]; 0.463 in test [8]; 1.06 in [9]; 2.14 in test [10]. Besides, the composite z-score in test [12] is 0.0371. In addition, the z-score in test [2] was 0.622 (inactive); in [3], -0.238 (inactive); in test [4] it was 0.363 (inactive); in [5] it was 0.283 (inactive); in test [11], 0.0488 (inactive); in test [13] it was 0.116 (inactive). Moreover, the z-score in [14] is -0.47 (inactive); in test [15], 0.195 (inactive); in test [16], -0.38 (inactive); in test [17], -0.142; in [18], 0.663 (inactive); in [19], 0.0844 (inactive). Moreover, in [20], the z-score came to 0.46.
Turning to `CC(C)=CCN[C@H](CO)c1ccccc1`, the composite z-score in test [1] was -0.249; in test [6], 0.0079; in test [7] it was 0.102; in test [8], -0.801; in test [9], 0.324; in test [10], 0.627. The composite z-score in [12] was -0.114. The z-score was -3.85 (inactive) in test [2]; -0.0678 (inactive) in test [3]; -1.05 (inactive) in test [4]; 0.0877 (inactive) in test [5]; -0.209 (inactive) in [11]; 0.128 (inactive) in [13]. Also, the z-score in test [14] was -0.916 (inactive); in [15], 0.198 (inactive); in test [16], -2.39 (inactive); in test [17] it was 0.983; in test [18], -0.763 (inactive); in test [19], -0.688 (inactive). The z-score in test [20] was -1.61.
For the molecule `C=C(CCCC)/C(=C/C[C@@H](OC(=O)c1ccncc1)c1ccc(OCCO)cc1)c1cc(C(=O)OC)ccc1OC`, the composite z-score in [1] was -0.109; in test [6] it was 0.378; in test [7] it was -0.128; in [8], 0.0383; in test [9], 0.111; in test [10] it was 1.41. Moreover, the composite z-score in test [12] is -0.0984. Also, the z-score in test [2] was -1.43 (inactive); in [3] it was -0.0194 (inactive); in test [4] it was 2.32 (inactive); in [5], 1.99 (inactive); in test [11], 0.4 (inactive); in test [13], 17.3 (active). Also, the z-score in test [14] is 3.18 (inactive); in test [15], 1.85 (inactive); in test [16] it was 0.969 (inactive); in test [17] it was 0.377; in [18] it was -1.61 (inactive); in test [19], -0.665 (inactive). Besides, the z-score in test [20] was -1.9.
Consider `COC(=O)[C@@]1(CCS(=O)(=O)c2ccccc2)N=C(c2ccc(OCCCO)cc2)O[C@H]1c1ccccc1CN=[N+]=[N-]`, for which the composite z-score in [1] is 0.351; in test [6], 0.415; in [7] it was 0.0808; in test [8], 0.252; in [9], 0.869; in [10] it was 0.281. In test [12], this molecule had a composite z-score of 0.365. For the same molecule, the z-score in test [2] is -2.7 (inactive); in test [3], 0.945 (inactive); in test [4], 1.38 (inactive); in [5], -1.43 (inactive); in [11], -0.146 (inactive); in test [13], 19.6 (active). Moreover, the z-score in test [14] was 3.74 (inactive); in [15], 1.26 (inactive); in test [16], 1.33 (inactive); in [17], 0.208; in test [18], -0.899 (inactive); in test [19], 0.495 (inactive). Further, the z-score in [20] is -0.807.
On to `C[N+](C)(C)CCCCCCNC(=O)[C@@H]1C[C@@H]2C(=O)N[C@@H](Cc3ccccc3)C(=O)N2[C@@H]1c1cccc(OCCO)c1`, for which the composite z-score in test [1] is 0.122; in [6] it was 0.0123; in test [7] it was -0.0918; in test [8] it was 0.787; in [9], 1.51; in test [10], 1.92. This molecule also came in with a composite z-score in test [12] of 0.0588. Besides, the z-score is -0.428 (inactive) in test [2]; -0.573 (inactive) in test [3]; -1.22 (inactive) in [4]; -1.04 (inactive) in test [5]; 1.49 (inactive) in test [11]; 10.1 (active) in [13]. For the same molecule, the z-score in [14] was 1.34 (inactive); in [15] it was 1.42 (inactive); in test [16], 0.349 (inactive); in test [17], 0.0757; in test [18] it was 1.39 (inactive); in test [19] it was 1.66 (inactive). In addition, the z-score in test [20] was 1.05.
Regarding `COc1ccc([Si](C)(C)[C@H]2[C@H](CC(=O)N3Cc4ccccc4C[C@H]3CO)O[C@@]3(C(=O)N(Cc4cccc(N5CCC5=O)c4)c4ccccc43)[C@@H]2C)cc1`, the composite z-score was 0.512 in test [1]; -0.0369 in test [6]; 0.0183 in test [7]; 0.906 in [8]; 0.838 in test [9]; 1.74 in test [10]. For the same molecule, the composite z-score in test [12] was -0.0536. The z-score in test [2] is -3.64 (inactive); in [3] it was 0.187 (inactive); in test [4] it was 7.57 (inactive); in [5] it was -0.86 (inactive); in [11], -0.372 (inactive); in test [13], 5.46 (inactive). For the same molecule, the z-score in test [14] is 1.63 (inactive); in [15], 0.011 (inactive); in test [16], 1.09 (inactive); in test [17], -0.0301; in [18], -1.15 (inactive); in test [19], -0.95 (inactive). For the same molecule, the z-score in [20] was -1.44.
Take `COC(=O)[C@@]1(Cc2ccc(OC)cc2)[C@H]2c3cc(C(=O)N(C)C)n(C)c3C[C@H]2CN1C(=O)c1ccccc1`: the composite z-score in test [1] was 0.485; in test [6], 1.77; in test [7], 0.706; in [8] it was -0.0231; in test [9] it was 0.777; in test [10], 0.418. Further, the composite z-score in [12] came out at 1.56. Further, the z-score in test [2] was -3.59 (inactive); in [3] it was 0.584 (inactive); in [4] it was 0.0041 (inactive); in test [5] it was 0.0225 (inactive); in test [11], -2.89 (inactive); in [13], 1.98 (inactive). The z-score in test [14] was 0.451 (inactive); in test [15], 1.07 (inactive); in test [16], 1.16 (inactive); in [17] it was 0.775; in test [18] it was 1.12 (inactive); in test [19], 1.77 (inactive). Moreover, the z-score in test [20] was determined as 2.16.
